Source: PubChem BioAssay (several laboratories)
Bead autofluor – counter-screen for toxin protease inhibitors: compound fluorescence; compound autofluorescence counterscreen, microsphere flow cytometry; active compounds read high; hit rate 3.1% among 360,000; AID 624483; fluorescence intensity (concentration not given with the values); in the data active = fluorescence intensity above about 16000; inconclusive = no clear call, values can overlap the other calls
CCHFV vOTU inh – CCHFV vOTU protease inhibitors, primary screen, biochemical, Pep-AMC substrate, fluorescence; Crimean-Congo hemorrhagic fever virus L polyprotein viral ovarian tumor (vOTU) protease …; hit rate 0.55% among 370,000; inhibition, % at 11.5 µM; in the data active = inhibition above about 30%; also: 0% = vehicle wells with enzyme and 100% = no enzyme wells
BoNT-A LC inh2 – BoNT/A light chain protease inhibitors, primary screen, biochemical, flow cytometry, MLPCN library; Botulinum neurotoxin type A light chain protease (Clostridium botulinum A str. ATCC 3502); multiplex microsphere protease substrate cleavage; inhibition, % at 10 µM; hit rate 0.17% among 360,000; AID 588499, 2011; also: plate controls were buffer without enzyme for full effect and enzyme alone for no effect
Anthrax LF prot – Bacillus anthracis LF protease inhibitors, primary screen, biochemical, multiplex microsphere, MLPCN library; Lethal factor (Bacillus anthracis), P15917; multiplex microsphere protease cleavage assay; inhibition, % at 10 µM; hit rate 0.12% among 360,000; AID 588501, 2011; also: plate controls were buffer without enzyme for full effect and enzyme alone for no effect
Target sequence (P15917 whole entry, looked up): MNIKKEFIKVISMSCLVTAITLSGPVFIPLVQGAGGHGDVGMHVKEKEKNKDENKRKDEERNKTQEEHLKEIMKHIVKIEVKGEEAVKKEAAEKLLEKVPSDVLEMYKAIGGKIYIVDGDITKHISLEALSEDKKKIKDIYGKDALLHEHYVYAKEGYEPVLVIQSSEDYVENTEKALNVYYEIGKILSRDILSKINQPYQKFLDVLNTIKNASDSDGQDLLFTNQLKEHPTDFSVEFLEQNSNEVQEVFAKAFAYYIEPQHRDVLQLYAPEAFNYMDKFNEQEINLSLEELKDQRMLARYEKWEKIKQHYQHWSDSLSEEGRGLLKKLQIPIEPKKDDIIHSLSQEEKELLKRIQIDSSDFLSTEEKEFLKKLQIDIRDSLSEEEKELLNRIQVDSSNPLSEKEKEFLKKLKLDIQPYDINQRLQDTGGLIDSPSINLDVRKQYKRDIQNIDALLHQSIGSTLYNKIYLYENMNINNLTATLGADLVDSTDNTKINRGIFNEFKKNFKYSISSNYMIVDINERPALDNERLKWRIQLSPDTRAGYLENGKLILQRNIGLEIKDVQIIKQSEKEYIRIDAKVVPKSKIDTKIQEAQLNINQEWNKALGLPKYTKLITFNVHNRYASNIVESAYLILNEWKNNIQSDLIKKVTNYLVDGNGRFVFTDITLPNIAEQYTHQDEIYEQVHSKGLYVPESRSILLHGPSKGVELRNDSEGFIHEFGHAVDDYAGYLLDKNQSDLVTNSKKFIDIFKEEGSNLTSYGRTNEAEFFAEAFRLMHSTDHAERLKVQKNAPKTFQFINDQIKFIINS
BoNT-F LC inh – BoNT/F light chain protease inhibitors, primary screen, biochemical, flow cytometry, MLPCN library; hit rate 0.22% among 360,000; AID 588497, 2011; inhibition, % at 10 µM; Multiplex microsphere protease cleavage assay; Botulinum neurotoxin type F light chain protease (Clostridium botulinum); in the data active = inhibition above about 35%, passing the limit was not always enough; inconclusive = no clear call, values can overlap the other calls; also: plate controls were buffer without enzyme for full effect and enzyme alone for no effect
3CLpro inhibitor – SARS-CoV 3CLpro protease inhibitors, primary screen, biochemical, quenched FRET; recombinant SARS-CoV 3CLpro, quenched FRET peptide cleavage; Replicase polyprotein 1ab (Severe acute respiratory syndrome coronavirus), P0C6X7; AID 1706, 2009; hit rate 0.14% among 290,000; inhibition, % at 6 µM; in the data active = inhibition above about 12%
Active calls of the source: *. This is a sample that favours compounds with a hit; in the whole collection about 3.9% have one here. Rule as the data show it, unless noted: active = inhibition above about 30%; inconclusive = no clear call, values can overlap the other calls; inactive = below that.

CC(=O)Nc1ccc(S(=O)(=O)N2CCC(c3nc4ccc(C)cc4[nH]3)CC2)cc1 was read as Bead autofluor 24362*, CCHFV vOTU inh -1.7, BoNT-A LC inh2 -1.1, Anthrax LF prot -1.8, BoNT-F LC inh -3.5 and 3CLpro inhibitor 3.8.
`CCOC(=O)CC[C@@]1(C(=O)OCC)C[C@@H](CC(=O)N2CCN(C(=O)c3ccco3)CC2)C(=O)N2CCCC=C21` gave CCHFV vOTU inh -8.6.
For O=C(NCc1ccco1)C1CN(S(=O)(=O)c2ccccc2)CCN1S(=O)(=O)c1ccccc1 (centres undefined) the results were Bead autofluor 20955*, CCHFV vOTU inh 14.6, BoNT-A LC inh2 4.4, Anthrax LF prot 1.3, BoNT-F LC inh 6.3 and 3CLpro inhibitor -1.0.
CC1CCN(C(=O)CN2C(=O)NC3(CCCCCC3)C2=O)CC1 was read as Bead autofluor 8182, CCHFV vOTU inh 1.5, BoNT-A LC inh2 -3.6, Anthrax LF prot -5.6 and BoNT-F LC inh -3.8.
For Cc1oc2c(c1C(=O)Nc1ccc(C(=O)O)cc1)CCCC2 the results were Bead autofluor 17117*, CCHFV vOTU inh -5.5, BoNT-A LC inh2 -1.3, Anthrax LF prot -1.5, BoNT-F LC inh 1.0 and 3CLpro inhibitor 0.4.
Screening COc1ccc2c(c1)CCc1c(C(=O)Nc3ccc(OC)c(OC)c3)noc1-2 returned Bead autofluor 20591*, CCHFV vOTU inh 11.4, BoNT-A LC inh2 -1.9, Anthrax LF prot -1.2, BoNT-F LC inh -3.0 and 3CLpro inhibitor 1.3.
COc1ccc(CN2C/C(=C/c3ccc(C)cc3)N3C(=O)C[C@@H](c4ccccc4)N=C23)c(OC)c1 was read as CCHFV vOTU inh 2.3.
For O=C(C1CCN(c2ncnc3c2sc2cccc(F)c23)CC1)N1CCN(Cc2ccc(F)cc2)CC1 the results were CCHFV vOTU inh 6.0.
Screening CNc1ccccc1/C(O)=C(\C#N)C(=O)NCc1cccs1 returned CCHFV vOTU inh -1.1.
Screening Cc1sc2nc(SCc3ccccc3)n(Cc3ccco3)c(=O)c2c1C returned Bead autofluor 15662, CCHFV vOTU inh -10.5, BoNT-A LC inh2 2.6, Anthrax LF prot -2.6, BoNT-F LC inh -0.7 and 3CLpro inhibitor 0.5.
For O=C(CSc1nc2cc(Cl)ccc2c(=O)n1Cc1ccco1)Nc1ccc(S(=O)(=O)N2CCOCC2)cc1 the results were Bead autofluor 1984, CCHFV vOTU inh -1.9, BoNT-A LC inh2 0.2, Anthrax LF prot -2.6, BoNT-F LC inh 5.0 and 3CLpro inhibitor 0.9.
`CCOC(=O)c1c(-c2ccccc2)n(C)c2ccc(O)cc12` gave Bead autofluor 10740, CCHFV vOTU inh 1.9, BoNT-A LC inh2 0.8, Anthrax LF prot -3.6, BoNT-F LC inh 6.1 and 3CLpro inhibitor -1.7.
Screening CCOc1cc(C(=O)NCc2ccc(-c3nc4ccccc4o3)cc2)cc(OCC)c1OCC returned Bead autofluor 16439*, CCHFV vOTU inh -8.8, BoNT-A LC inh2 -1.1, Anthrax LF prot -5.2, BoNT-F LC inh -4.5 and 3CLpro inhibitor 0.6.
`COc1ccc(-c2cc3ccccc3oc2=O)cc1NC(=O)c1ccc([N+](=O)[O-])o1` gave Bead autofluor 23372*, CCHFV vOTU inh 0.1, BoNT-A LC inh2 0.1, Anthrax LF prot 1.1, BoNT-F LC inh 1.0 and 3CLpro inhibitor 1.2.
Screening CCCC1CCC(c2nc(-c3cccnc3)no2)CC1 (centres undefined) returned Bead autofluor 19821*, CCHFV vOTU inh -2.9, BoNT-A LC inh2 inconclusive, Anthrax LF prot 0.7, BoNT-F LC inh -0.9 and 3CLpro inhibitor 4.2.
`COCCCNC(=O)C[C@H]1C[C@@]2(C(=O)OC)C(=C[C@H](C(C)C)O[C@@H]2C2CC2)N(Cc2ccco2)C1=O` gave CCHFV vOTU inh -2.9.
Screening Cc1nnc(NC(=O)CCSc2ccccc2)s1 returned Bead autofluor 16606*, CCHFV vOTU inh 1.2, BoNT-A LC inh2 -0.1, Anthrax LF prot 0.9, BoNT-F LC inh -0.8 and 3CLpro inhibitor -6.3.
Screening COc1ccc(CCNC(=O)CCC(=O)Nc2ccc3nc(N4CCN(C)CC4)cc(C)c3c2)cc1OC returned Bead autofluor 3954, CCHFV vOTU inh -18.2, BoNT-A LC inh2 -0.1, Anthrax LF prot -4.0, BoNT-F LC inh 1.6 and 3CLpro inhibitor -1.1.
`Nc1[nH]c2ccccc2c1C(=O)NC1CC1` gave CCHFV vOTU inh -1.3.
Screening CC(=O)c1cc(NC(=O)c2cccc(C(F)(F)F)c2)c(=O)oc1/C=C/N(C)C returned Bead autofluor 23755*, CCHFV vOTU inh -1.2, BoNT-A LC inh2 inconclusive, Anthrax LF prot -1.1, BoNT-F LC inh -12.2 and 3CLpro inhibitor 2.6.
Cc1ccc(N=CC2=C(O)CC(c3ccco3)CC2=O)cc1 (centres undefined) was read as Bead autofluor 17259*, CCHFV vOTU inh 7.1, BoNT-A LC inh2 10.2, Anthrax LF prot -0.6, BoNT-F LC inh 17.5 and 3CLpro inhibitor -2.4.
Cc1cc(=O)oc(C)c1C(=O)NCc1ccccn1 was read as Bead autofluor 20680*, CCHFV vOTU inh 0.8, BoNT-A LC inh2 -2.2, Anthrax LF prot -1.3, BoNT-F LC inh -1.1 and 3CLpro inhibitor 2.8.
CC1(C)CC(CC(=O)Nc2ccccn2)C(=O)O1 (centres undefined) was read as Bead autofluor 23618*, CCHFV vOTU inh 1.9, BoNT-A LC inh2 -0.8, Anthrax LF prot 0.4, BoNT-F LC inh -0.6 and 3CLpro inhibitor -0.8.
For COc1nnc(-c2ccc(N3CCCCC3)c(NC(C)=O)c2)c2ccccc12 the results were Bead autofluor 19145*, CCHFV vOTU inh -3.5, BoNT-A LC inh2 inconclusive, Anthrax LF prot 1.8, BoNT-F LC inh 2.3 and 3CLpro inhibitor -7.5.
For Nc1[nH]c2cc(C(F)(F)F)ccc2c1C(=O)NC1CCCCC1 the results were CCHFV vOTU inh 11.2.
`COc1ccc(N2C(=O)CCC2=O)c(OC)c1` gave Bead autofluor 4042, CCHFV vOTU inh -8.0, BoNT-A LC inh2 0.1, Anthrax LF prot 1.3, BoNT-F LC inh -2.6 and 3CLpro inhibitor -3.4.
`Cc1ccc(S(=O)(=O)NC(=O)ON=Cc2ccc3c(c2)OCO3)cc1` gave CCHFV vOTU inh 6.2.
`O=C1NCCN1C(=O)N(c1ccccc1)c1ccccc1` gave Bead autofluor 22362*, CCHFV vOTU inh 6.7, BoNT-A LC inh2 0.9, Anthrax LF prot 3.7, BoNT-F LC inh 1.3 and 3CLpro inhibitor 4.4.
Clc1ccc(-c2cnc3n2CCC3)cc1 was read as Bead autofluor 21764*, CCHFV vOTU inh 1.2, BoNT-A LC inh2 inconclusive, Anthrax LF prot -3.0, BoNT-F LC inh 0.9 and 3CLpro inhibitor -8.6.
